Inconclusive results are not listed. Active and inactive are the calls of the source. The call rests on the fitted dose curve; in most records, active means well fitted curve in the direction sought with a large enough effect in the repeat runs; inconclusive means weak or mixed curves; inactive means no such curve, though single readings can be large; an effect the other way counts as inactive or inconclusive.
Key:
[1] = A CellTox Green Cytotoxicity Assay to monitor cytotoxicity in HEK293 cells - 0 hour (AID 1224869); further: nearly all actives have a fitted effect of over 50% in size
In short: (§1)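 Dead-cell fluorescence measured kinetically: asymmetric cyanine dye, HEK293, 600 cells/well, 5 h settle, 23 nL cpd/DMSO, 37 C, reads 0–40 h every 8 h.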

[2] = qHTS RealTime-Glo MT Cell Viability Assay in HepG2 cells - 40 hour (AID 1224870); further: nearly all actives have a fitted effect of over 50% in size
In short: (§2)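 Real-time viability: cells seeded at 600 per well together with NanoLuc and cell-permeant prosubstrate, compounds added after 5 h incubation. Luminescence tracked at 0, 8, 16, 24, 32 and 40 h of exposure.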

[3] = A CellTox Green Cytotoxicity Assay to monitor cytotoxicity in HEK293 cells - 40 hour (AID 1224871); further: nearly all actives have a fitted effect of over 45% in size
In short: as §1

[4] = qHTS RealTime-Glo MT Cell Viability Assay in HEK293 cells - 16 hour (AID 1224872); further: top concentration of the series differs between compounds; nearly all actives have a fitted effect of over 50% in size
In short: (§3)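 Viability tracked continuously by luminescence as live cells reduce a prosubstrate for NanoLuc; HEK293 cells preincubated 5 h, compound-treated at 37 C, and read at 0, 8, 16, 24, 32 and 40 h.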

[5] = A CellTox Green Cytotoxicity Assay to monitor cytotoxicity in HEK293 cells - 24 hour (AID 1224875); further: series mostly up to about 77 µM; nearly all actives have a fitted effect of over 45% in size
In short: as §1

[6] = A CellTox Green Cytotoxicity Assay to monitor cytotoxicity in HepG2 cells - 16 hour (AID 1224876); further: nearly all actives have a fitted effect of over 45% in size
In short: (§4)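 First, HepG2 cells (600/well) mixed with reagent were plated; second, after 5 h at 37 C they received compounds via pintool; third, fluorescence was measured at 0 h through 40 h at 8 h intervals.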

[7] = qHTS RealTime-Glo MT Cell Viability Assay in HepG2 cells - 32 hour (AID 1224877); further: nearly all actives have a fitted effect of over 55% in size
In short: (§5)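 Viability was tracked continuously by NanoLuc luminescence from prosubstrate reduced by living HepG2 cells, at successive time points over 40 h of compound exposure. Cells with reagent were preincubated 5 h at 37 °C before compound addition.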

[8] = A CellTox Green Cytotoxicity Assay to monitor cytotoxicity in HepG2 cells - 24 hour (AID 1224878); further: nearly all actives have a fitted effect of over 45% in size
In short: as §4

[9] = A CellTox Green Cytotoxicity Assay to monitor cytotoxicity in HepG2 cells - 40 hour (AID 1224879); further: nearly all actives have a fitted effect of over 40% in size
In short: as §4

[10] = qHTS RealTime-Glo MT Cell Viability Assay in HEK293 cells - 0 hour (AID 1224880)
In short: (§6)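 600 HEK293 cells per well, dispensed already mixed with RealTime-Glo MT reagents. Compound dosing came 5 h later. The same wells were read for luminescence at 0, 8, 16, 24, 32 and 40 h of exposure at 37 C.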

[11] = A CellTox Green Cytotoxicity Assay to monitor cytotoxicity in HEK293 cells - 32 hour (AID 1224881); further: nearly all actives have a fitted effect of over 40% in size
In short: as §1

[12] = A CellTox Green Cytotoxicity Assay to monitor cytotoxicity in HepG2 cells - 0 hour (AID 1224882); further: nearly all actives have a fitted effect of over 35% in size
In short: as §4

[13] = A CellTox Green Cytotoxicity Assay to monitor cytotoxicity in HepG2 cells - 32 hour (AID 1224883); further: nearly all actives have a fitted effect of over 50% in size
In short: as §4

[14] = A CellTox Green Cytotoxicity Assay to monitor cytotoxicity in HEK293 cells - 8 hour (AID 1224884); further: nearly all actives have a fitted effect of over 35% in size
In short: as §1

[15] = qHTS RealTime-Glo MT Cell Viability Assay in HepG2 cells - 16 hour (AID 1224885); further: nearly all actives have a fitted effect of over 50% in size
In short: as §5

[16] = qHTS RealTime-Glo MT Cell Viability Assay in HEK293 cells - 24 hour (AID 1224886)
In short: as §3

[17] = qHTS RealTime-Glo MT Cell Viability Assay in HEK293 cells - 8 hour (AID 1224887)
In short: as §6

[18] = qHTS RealTime-Glo MT Cell Viability Assay in HepG2 cells - 8 hour (AID 1224873); further: nearly all actives have a fitted effect of over 55% in size
In short: as §2

[19] = qHTS RealTime-Glo MT Cell Viability Assay in HEK293 cells - 40 hour (AID 1224874); conditions: RealTime-Glo luminescence, stronger effect = lower value; further: nearly all actives have a fitted effect of over 50% in size
In short: as §6
On the % scale 0 is the no-effect control and ±100 the full control effect.

CN(C)c1ccncc1
inactive: outcome [1] | outcome [2] | Potency [3] | outcome [4] | Potency [5] | Potency [6] | outcome [7] | Potency [8] | Potency [9] | Potency [10] | Potency [11] | Potency [12] | Potency [13] | Potency [14] | outcome [15] | outcome [16] | outcome [17]

CCC(C)SSC(C)CC (stereo unspecified)
inactive: outcome [1] | outcome [2] | Potency [3] | outcome [4] | outcome [18] | Potency [5] | Potency [6] | outcome [7] | Potency [8] | Potency [10] | Potency [11] | Potency [12] | Potency [13] | outcome [15] | outcome [16] | outcome [17]

CC(C)(C)OC=O
inactive: outcome [1] | outcome [2] | Potency [3] | outcome [18] | max response [19] 8.37% | Potency [5] | Potency [6] | outcome [7] | Potency [8] | Potency [10] | Potency [11] | Potency [12] | Potency [13] | Potency [14] | outcome [15] | outcome [16] | outcome [17]

BrCCOc1ccccc1
inactive: outcome [1] | outcome [2] | Potency [3] | outcome [4] | max response [19] -4.49% | Potency [5] | Potency [6] | outcome [7] | Potency [8] | Potency [9] | Potency [10] | Potency [11] | Potency [12] | Potency [13] | Potency [14] | outcome [15] | outcome [16] | outcome [17]

CCCCCCCCCCCCCCCCN(C)C
inactive: cytotoxicity [1] 1.73% [at 6.97 µM] | activity change, negative = cytotoxic [2] -1.15% [at 6.97 µM] | cytotoxicity increase [3] 4.91% [at 6.97 µM] | viability change, negative = cytotoxic [18] 3.36% [at 6.97 µM] | max response [19] 4.91% | activity change [5] 2.54% [at 6.97 µM, stronger effect = higher value] | cytotoxicity increase [6] 1.82% [at 6.97 µM] | activity change, negative = cytotoxic [7] -0.525% [at 6.97 µM] | cytotoxicity [8] 1.92% [at 6.97 µM] | cytotoxicity increase [9] 0.0455% [at 6.97 µM] | activity change, negative = cytotoxicity [10] 2.86% [at 6.97 µM] | cytotoxicity increase [11] 3.45% [at 6.97 µM] | cytotoxicity [12] 2.28% [at 6.97 µM] | cytotoxicity increase [13] 1.06% [at 6.97 µM] | cytotoxicity increase [14] -0.796% [at 6.97 µM] | activity change, negative = cytotoxic [15] 0.191% [at 6.97 µM] | activity change, negative = cytotoxicity [16] 5.99% [at 6.97 µM] | activity change, negative = cytotoxicity [17] 5.23% [at 6.97 µM]

Cc1ccc(O)c(C(=O)c2ccccc2)c1
inactive: outcome [1] | outcome [2] | Potency [3] | outcome [4] | outcome [18] | Potency [5] | Potency [6] | outcome [7] | Potency [8] | Potency [9] | Potency [10] | Potency [11] | Potency [12] | Potency [13] | Potency [14] | outcome [15] | outcome [16]

O=C(OOC(=O)c1ccccc1)c1ccccc1
inactive: outcome [1] | outcome [2] | Potency [3] | outcome [18] | Potency [5] | Potency [6] | outcome [7] | Potency [8] | Potency [9] | Potency [11] | Potency [12] | Potency [13] | Potency [14] | outcome [15]

C[n+]1ccccc1/C=N/O
inactive: outcome [1] | outcome [2] | Potency [3] | outcome [4] | outcome [18] | Potency [5] | outcome [7] | Potency [8] | Potency [9] | Potency [10] | Potency [11] | Potency [12] | Potency [13] | Potency [14] | outcome [15] | outcome [16] | outcome [17]

CC(C)OC(=O)C(C(=O)OC(C)C)=C1SC=CS1
inactive: outcome [1] | outcome [2] | Potency [3] | outcome [18] | Potency [5] | Potency [6] | outcome [7] | Potency [8] | Potency [9] | Potency [10] | Potency [11] | Potency [12] | Potency [13] | Potency [14] | outcome [15]

NNC(=O)CCCCC(=O)NN
inactive: outcome [1] | outcome [2] | Potency [3] | outcome [4] | outcome [18] | Potency [5] | Potency [6] | outcome [7] | Potency [8] | Potency [9] | Potency [10] | Potency [11] | Potency [12] | Potency [13] | Potency [14] | outcome [15] | outcome [16]

CC(O)C(CO)C(C)O (stereo unspecified)
inactive: outcome [1] | outcome [2] | Potency [3] | outcome [4] | outcome [18] | max response [19] -0.0675% | Potency [5] | outcome [7] | Potency [8] | Potency [9] | Potency [10] | Potency [11] | Potency [12] | Potency [13] | Potency [14] | outcome [15] | outcome [16] | outcome [17]

CC(=O)c1ccc2ccc3ccccc3c2c1
inactive: outcome [1] | outcome [2] | Potency [3] | outcome [18] | Potency [5] | Potency [6] | outcome [7] | Potency [8] | Potency [9] | Potency [10] | Potency [11] | Potency [12] | Potency [13] | Potency [14] | outcome [15]

O=S(=O)(O)c1ccc(Cl)cc1
inactive: outcome [1] | outcome [2] | Potency [3] | outcome [4] | outcome [18] | max response [19] 0.949% | Potency [5] | outcome [7] | Potency [8] | Potency [10] | Potency [11] | Potency [12] | Potency [13] | Potency [14] | outcome [15] | outcome [16] | outcome [17]

Reference: PubChem BioAssay (Tox21)
